{"source": "PubChem BioAssay AID430", "about": "(Sanford-Burnham Center for Chemical Genomics, 2006)", "note": "Hit rate of the full screen: of about 63,000 compounds, about 1,100 (1.7%) were called active. Only a selection was taken, and actives are over-represented in it overall. Results with a measured potency or affinity are listed apart. Unmarked numbers belong to inactive results. No stated cut-off is given here; in the data, active means cytotoxicity above about 50%; inactive means the rest.", "data": [{"experiment": "cytotoxicity in HPDE-C7 cells, cell-based, fluorescence, HTS (AID 430);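 further: cells exposed to compound for 48 hours before viability readout; 0% = vehicle and 100% = reference cytotoxic drug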", "details": "HPDE-C7 pancreatic duct cells viability, at 10 µM, active compounds read high", "values": [{"smiles": "O=C(Cc1ccc(Cl)cc1)NCCN1CCCC1", "cytotoxicity": "1.5%"}, {"smiles": "COC(=O)CSc1nnc(-c2ccccc2OC)o1", "cytotoxicity": "-25.6%"}, {"smiles": "CC(C)CCNC(=O)CN(CCN1CCOCC1)C(=O)Cn1nnc(-c2ccc(F)cc2)n1", "cytotoxicity": "4.5%"}, {"smiles": "Fc1cccc(Cl)c1Cn1nnc(-c2ccc3c(c2)OCO3)n1", "cytotoxicity": "-6.1%"}, {"smiles": "COc1ccc(C(=O)OCCN2C(=O)c3ccccc3C2=O)cc1", "cytotoxicity": "-2.8%"}, {"smiles": "Cc1cc(NC(=O)c2ccc(S(=O)(=O)N(C)C)cc2)no1", "cytotoxicity": "-5.2%"}, {"smiles": "Cc1cc(C)cc(N2CCCn3c2nc2c3c(=O)n(CC(=O)OCc3ccccc3)c(=O)n2C)c1", "cytotoxicity": "26.4%"}, {"smiles": "Nc1nc(Cl)nc2c1ncn2[C@@H]1O[C@H](CO)[C@@H](O)[C@H]1O", "cytotoxicity": "8.6%"}, {"smiles": "O=C1c2ccccc2C(=O)N1CCc1nc2ccccc2c(=O)n1CCCn1ccnc1", "cytotoxicity": "-20.5%"}, {"smiles": "O=C1CCCC2=C1C(c1cccc(Br)c1)n1nc(-c3ccco3)nc1N2", "note": "(stereo not given)", "cytotoxicity": "-0.5%"}, {"smiles": "COc1ccc(C2C=C(c3ccccc3)Nc3nnnn32)cc1", "note": "(stereo not given)", "cytotoxicity": "-3.3%"}, {"smiles": "O=C(CSc1nnc(-c2c[nH]c3ccccc23)o1)N(Cc1ccccc1)c1ccc(F)cc1", "cytotoxicity": "53.6% (active)"}, {"smiles": "CCN1CCN(c2ncc3c(n2)CC(c2cc(OC)c(OC)c(OC)c2)CC3=O)CC1", "note": "(stereo not given)", "cytotoxicity": "58.9% (active)"}, {"smiles": "CC(=O)Nc1cc(C(=O)N2CCOCC2)ccc1S(=O)(=O)c1ccc(C)cc1", "cytotoxicity": "-15.2%"}, {"smiles": "O=c1[nH]c2ccc(Cl)cc2c(-c2ccccc2)c1N1CCOCC1", "cytotoxicity": "0.9%"}, {"smiles": "COc1ccc(-c2nc(-c3cccs3)c(-c3cccs3)[nH]2)cc1O", "cytotoxicity": "71.6% (active)"}, {"smiles": "CC(C)(C)N1C(=O)Cc2c1nc(N)c1c(N)nc(N3CCCCC3CO)c(C#N)c21", "note": "(stereo not given)", "cytotoxicity": "54.6% (active)"}, {"smiles": "C=C1[C@@H](C)C2[C@H](Cc3ccccc3)NC(=O)[C@]23OC(=O)CC[C@H](O)CCC[C@H](C)C/C=C/[C@H]3[C@@H]1O", "note": "(stereo not given in full)", "cytotoxicity": "67.8% (active)"}, {"smiles": "CSc1nc(SCC(=O)NCc2ccco2)c2c3c(sc2n1)CN(C)CC3", "cytotoxicity": "-9.6%"}, {"smiles": "CCn1c2ccccc2c2cc(NC(=O)N3CCOCC3)ccc21", "cytotoxicity": "6.2%"}, {"smiles": "Cc1cc(-c2csc(N)n2)c(C)n1CCc1ccccc1", "cytotoxicity": "78.3% (active)"}, {"smiles": "COc1ccc(C2=CC(c3ccc(C)cc3)n3nnnc3N2)cc1", "note": "(stereo not given)", "cytotoxicity": "-1.9%"}, {"smiles": "Cc1ccc(-c2cc(-c3ccccc3Cl)[nH]n2)c(O)c1", "cytotoxicity": "67.3% (active)"}, {"smiles": "Cc1nc2ccccc2c(=O)n1/N=C/c1c(O)ccc2oc3c(c12)CCCC3", "cytotoxicity": "63% (active)"}, {"smiles": "Cc1nn(CC(=O)NCc2ccccc2)c(=O)c2ccccc12", "cytotoxicity": "-4.9%"}, {"smiles": "COc1cccc(C2=NOC(C(=O)NCc3ccccn3)C2)c1", "note": "(stereo not given)", "cytotoxicity": "-11.7%"}, {"smiles": "Cn1c(SCc2ccccc2)nnc1-c1ccncc1", "cytotoxicity": "-1.5%"}, {"smiles": "COc1ccc(NC(=O)c2cccc(-n3cnnn3)c2)cc1", "cytotoxicity": "-1.7%"}, {"smiles": "CC(=O)c1cccc(NC(=O)C=C(C)C)c1", "cytotoxicity": "5.6%"}, {"smiles": "CC1(C)Cc2c(sc3c2c(=N)n(Cc2ccco2)c(=O)n3CC(=O)Nc2ccc(Cl)cc2)CO1", "cytotoxicity": "51.5% (active)"}, {"smiles": "CCCC(=O)Nc1cc(-c2nn(C)c(=O)c3ccccc23)ccc1N1CCCCC1", "cytotoxicity": "-10.2%"}, {"smiles": "O=S(=O)(N1CCCCC1)N1CCN(S(=O)(=O)N2CCCCC2)CC1", "cytotoxicity": "0.2%"}, {"smiles": "CCCNS(=O)(=O)c1ccc(OCC(=O)NCc2ccc3c(c2)OCO3)cc1", "cytotoxicity": "6.3%"}, {"smiles": "COc1cccc(/C(O)=C2/C(=O)C(=O)N(CCN3CCOCC3)C2c2cccnc2)c1", "note": "(stereo not given)", "cytotoxicity": "-7.7%"}, {"smiles": "Cc1ccc(/C(O)=C2\\C(=O)C(=O)N(c3cc(C)on3)C2c2cccc(Br)c2)cc1", "note": "(stereo not given)", "cytotoxicity": "49.9%"}, {"smiles": "CCc1c(C)nc2ncnn2c1NCCc1ccc(OC)cc1", "cytotoxicity": "64.9% (active)"}, {"smiles": "CC1(C)CC(=O)c2cnn(-c3nc4ccccc4[nH]3)c2C1", "cytotoxicity": "-0.3%"}, {"smiles": "COc1cc2c(=O)n(Cc3ccco3)c(=O)n(CC(=O)c3cccc(Br)c3)c2cc1OC", "cytotoxicity": "55% (active)"}, {"smiles": "COc1ccc(S(=O)(=O)NCCc2csc(C)n2)cc1C", "cytotoxicity": "0.1%"}, {"smiles": "CC[C@H](C)C(=O)O[C@H]1C[C@@H](C)C=C2C=C[C@H](C)[C@H](CC[C@@H]3C[C@@H](O)CC(=O)O3)[C@H]21", "cytotoxicity": "57.6% (active)"}, {"smiles": "CC(=O)Nc1cnc2ccccc2n1", "cytotoxicity": "-6.4%"}, {"smiles": "CN1CCN(C2=Nc3ccccc3Oc3ccc(Cl)cc32)CC1", "cytotoxicity": "10.6%"}, {"smiles": "CSc1nc2nc(C)cc(-c3ccccc3)n2n1", "cytotoxicity": "-10.4%"}, {"smiles": "COc1cc2nc(SCC(=O)NCCc3ccccc3)n(Cc3ccco3)c(=O)c2cc1OC", "cytotoxicity": "-3.3%"}, {"smiles": "COc1ccc(OC)c(S(=O)(=O)Nc2cc(OC)c(Cl)cc2OC)c1", "cytotoxicity": "5.6%"}, {"smiles": "Cc1cnc(NC(=O)CSc2ncc(-c3ccccc3)n2Cc2ccco2)s1", "cytotoxicity": "-1%"}, {"smiles": "COc1ccc(-c2oc3ncnc(NCCN4CCOCC4)c3c2-c2ccc(OC)cc2)cc1", "cytotoxicity": "3.3%"}, {"smiles": "COC(=O)c1ccc(C(=O)Nc2ccc(N)cc2N)cc1", "cytotoxicity": "-13.9%"}, {"smiles": "CCC(C)(C)NC(=O)C(c1ccccc1F)N(Cc1ccco1)C(=O)Cn1nnc2ccccc21", "note": "(stereo not given)", "cytotoxicity": "2.4%"}, {"smiles": "COC(=O)c1ccc(Oc2ccc3nnc(C)n3n2)cc1", "cytotoxicity": "-7.1%"}, {"smiles": "Cc1cccc(C#N)c1NC1=CC(=O)CC(C)(C)C1", "cytotoxicity": "-3.4%"}, {"smiles": "COc1cccc(CNc2nc3ccccc3n2CCN2CCCCC2)c1", "cytotoxicity": "11.1%"}, {"smiles": "Cc1ccc(C2C=C(c3ccccc3OC(F)F)Nc3ncnn32)cc1", "note": "(stereo not given)", "cytotoxicity": "-8.7%"}, {"smiles": "O=C(O)CCC(=O)N1CCc2cc(S(=O)(=O)NC3CCCc4ccccc43)ccc21", "note": "(stereo not given)", "cytotoxicity": "3.4%"}, {"smiles": "Cc1ccc(C)c(NC(=O)c2nnn(Cc3ccccc3C)c2N)c1", "cytotoxicity": "1.7%"}, {"smiles": "Cc1ccccc1S(=O)(=O)Cc1ccc(C(=O)N2CCN(C3CCCCC3)CC2)o1", "cytotoxicity": "-7%"}, {"smiles": "O=C(O)C1CCCCC1C(=O)OCCCCOC(=O)C1CCCCC1C(=O)O", "note": "(stereo not given)", "cytotoxicity": "3.9%"}, {"smiles": "CCn1c(SCC(=O)N(C(C)C)C(C)C)nnc1-c1cc2ccccc2cc1O", "cytotoxicity": "-2.4%"}, {"smiles": "COc1ccccc1Nc1nc(C2(C)CCC(=O)O2)cs1", "note": "(stereo not given)", "cytotoxicity": "6.8%"}, {"smiles": "Nc1nnc(-c2ccco2)s1", "cytotoxicity": "-4.3%"}, {"smiles": "CCOc1ccccc1NC(=O)CN(c1ccc(OC)cc1)S(=O)(=O)c1c(C)noc1C", "cytotoxicity": "66.8% (active)"}, {"smiles": "COc1ccc(CN2C(=O)CCC2(C)C(=O)NC2CCCCC2)c(OC)c1", "note": "(stereo not given)", "cytotoxicity": "-3.1%"}, {"smiles": "Cc1nc(NC2=NCN(C3CCCCC3C)CN2)nc2ccccc12", "note": "(stereo not given)", "cytotoxicity": "-2.8%"}, {"smiles": "Cc1ccc2[nH]c3c(N4CCN(Cc5ccc6c(c5)OCO6)CC4)ncnc3c2c1", "cytotoxicity": "30.3%"}, {"smiles": "O=C(Nc1cc(C(=O)N2CCOCC2)cc(C(=O)N2CCOCC2)c1)c1cc(F)c(F)cc1Cl", "cytotoxicity": "-14.6%"}, {"smiles": "CCn1c(SC/C=C/c2ccccc2)nnc1-c1cnccn1", "cytotoxicity": "-18.9%"}, {"smiles": "CCn1c(COc2ccccc2C)nnc1SCC(=O)N1CCC(C)CC1", "cytotoxicity": "-9.2%"}, {"smiles": "CCOCC(=O)Nc1cccc(NC(C)=O)c1", "cytotoxicity": "-3.5%"}, {"smiles": "COc1ccc(-c2coc3c(CN4CCCCC4)c(O)c(CN4CCCCC4)c(O)c3c2=O)cc1", "cytotoxicity": "53.1% (active)"}, {"smiles": "COc1ccccc1N(CC(=O)Nc1ccc2c(c1)OCO2)S(=O)(=O)c1ccccc1", "cytotoxicity": "7.5%"}, {"smiles": "COC(=O)c1c(C)oc(C)c(C(=O)OC)c1=O", "cytotoxicity": "1.7%"}, {"smiles": "O=C(Nc1ccccc1)N(Cc1cccs1)C1CCCC1", "cytotoxicity": "-7.6%"}, {"smiles": "N#Cc1c(N2CCN(C(=O)c3ccco3)CC2)nc(-c2ccccc2)c2c1CCCC2", "cytotoxicity": "9.1%"}, {"smiles": "COCCn1nnnc1C(c1ccc(OC)cc1)N1CCC(C)CC1", "note": "(stereo not given)", "cytotoxicity": "-5.9%"}, {"smiles": "CC(=O)N1c2c(cc(Br)cc2S(=O)(=O)NCC2COc3ccccc3O2)CC1C", "note": "(stereo not given)", "cytotoxicity": "13.1%"}, {"smiles": "CCOC(=O)c1ccc2c(c1)nc(SC/C(O)=C(\\C#N)c1nc3ccccc3[nH]1)n2CC", "cytotoxicity": "16.2%"}, {"smiles": "Cn1c(CNc2ccc(Cl)cc2)nc2ccccc21", "cytotoxicity": "-13%"}, {"smiles": "CN(CC(=O)NCc1cccs1)S(=O)(=O)c1cccc2cccnc12", "cytotoxicity": "-9.8%"}, {"smiles": "COc1cc(CN2CCSCC2)cc(OC)c1OC", "cytotoxicity": "-9.5%"}, {"smiles": "O=C(Nc1ccc(N2CCOCC2)c(Cl)c1)c1ncn[nH]1", "cytotoxicity": "-2.8%"}]}]}
